For some of these results: Entries with a potency or affinity are not part of this list.
Key:
Set-up in all cases: scale not given: direction of the effect not stated beside the values
[1] = molecular target: Protein translocase subunit SecA (Escherichia coli (strain K12)) (UniProt P10408); experiment: Assay to Identify E. coli SecA ATPase Inhibitors; type: functional; conditions: 30 µM
[2] = molecular target: T1, Ubiquitin-activating enzyme e1, putative (Leishmania donovani (strain BPK282A1)) (UniProt E9BSI1); experiment: Leishmania donovani Ubiquitin Activating Enzyme (LdE1); type: functional; conditions: 30 µM
T1 sequence (whole entry): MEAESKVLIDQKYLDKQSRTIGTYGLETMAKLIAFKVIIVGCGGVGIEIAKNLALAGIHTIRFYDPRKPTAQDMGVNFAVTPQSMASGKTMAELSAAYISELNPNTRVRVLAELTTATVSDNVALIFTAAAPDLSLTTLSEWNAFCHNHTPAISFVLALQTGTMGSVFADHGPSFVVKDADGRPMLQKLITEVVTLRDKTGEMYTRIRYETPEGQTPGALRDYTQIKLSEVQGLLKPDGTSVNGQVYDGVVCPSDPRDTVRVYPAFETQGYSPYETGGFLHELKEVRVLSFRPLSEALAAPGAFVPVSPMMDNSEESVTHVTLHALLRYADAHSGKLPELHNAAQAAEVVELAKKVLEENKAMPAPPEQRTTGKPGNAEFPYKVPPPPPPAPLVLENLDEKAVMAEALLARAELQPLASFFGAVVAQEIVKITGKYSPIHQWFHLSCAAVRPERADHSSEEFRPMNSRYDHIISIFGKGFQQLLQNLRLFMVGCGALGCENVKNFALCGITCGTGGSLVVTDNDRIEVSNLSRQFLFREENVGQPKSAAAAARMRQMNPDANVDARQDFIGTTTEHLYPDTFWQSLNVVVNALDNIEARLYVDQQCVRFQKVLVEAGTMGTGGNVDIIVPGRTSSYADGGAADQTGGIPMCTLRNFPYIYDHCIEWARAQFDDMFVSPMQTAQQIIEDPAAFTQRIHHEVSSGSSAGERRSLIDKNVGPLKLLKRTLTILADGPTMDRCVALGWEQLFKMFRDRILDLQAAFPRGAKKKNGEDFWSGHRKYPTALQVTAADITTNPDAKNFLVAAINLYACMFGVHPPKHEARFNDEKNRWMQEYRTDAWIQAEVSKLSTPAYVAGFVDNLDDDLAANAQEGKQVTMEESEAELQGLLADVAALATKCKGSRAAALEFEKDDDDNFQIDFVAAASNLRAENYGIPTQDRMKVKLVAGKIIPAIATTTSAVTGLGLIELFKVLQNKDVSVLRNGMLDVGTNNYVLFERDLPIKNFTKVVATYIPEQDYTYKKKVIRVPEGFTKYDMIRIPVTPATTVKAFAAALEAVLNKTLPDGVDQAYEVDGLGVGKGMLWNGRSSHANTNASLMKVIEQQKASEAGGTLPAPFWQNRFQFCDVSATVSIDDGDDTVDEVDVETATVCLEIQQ

[3] = molecular target: AMP-activated protein kinase, AMPK (Homo sapiens) (UniProt P54646+O43741+P54619+Q9UGJ0+Q9Y478+Q13131+Q9UGI9); experiment: AMP-dependent Kinase enzyme assay. An in vitro enzyme assay that detects ADP turnover that is directly proportional to AMPK activity. This uses naive AMPK that is activated during the assay with MK-8722; type: functional; conditions: 30 µM
[4] = molecular target: Sialic acid-binding Ig-like lectin 9 (Homo sapiens) (UniProt Q9Y336); experiment: Hs-Siglec9 ALPHAscreen SOP 20170721; conditions: 10 µM
Chain of Sialic acid-binding Ig-like lectin 9 (Homo sapiens) (Q9Y336 whole entry): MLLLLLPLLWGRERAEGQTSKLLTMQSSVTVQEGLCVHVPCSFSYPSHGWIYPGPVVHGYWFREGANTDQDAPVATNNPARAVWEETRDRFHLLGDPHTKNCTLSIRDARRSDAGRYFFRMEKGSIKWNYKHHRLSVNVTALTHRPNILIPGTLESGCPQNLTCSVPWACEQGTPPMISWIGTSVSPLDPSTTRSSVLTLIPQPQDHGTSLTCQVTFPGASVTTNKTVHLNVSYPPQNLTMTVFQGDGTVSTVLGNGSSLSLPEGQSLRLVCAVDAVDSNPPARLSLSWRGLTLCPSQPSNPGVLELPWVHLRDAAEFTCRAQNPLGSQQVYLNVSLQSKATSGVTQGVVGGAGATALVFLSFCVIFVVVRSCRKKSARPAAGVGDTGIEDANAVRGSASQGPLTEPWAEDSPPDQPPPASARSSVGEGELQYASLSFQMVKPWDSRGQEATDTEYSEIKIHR

Trypanosoma cruzi = experiment: Trypanosoma cruzi phosphomannomutase and mannose-1-phosphate guanylyltransferase assay; type: functional; conditions: 10 µM
[5] = molecular target: T2, Arginase-2, mitochondrial (Homo sapiens) (UniProt P78540); experiment: in vitro enzyme assay to detect the production of urea directly proportional to the activity of Arginase II; type: functional; conditions: 33.3 µM; note: in the data most compounds retested in dose-response had high values
T2 sequence (whole entry): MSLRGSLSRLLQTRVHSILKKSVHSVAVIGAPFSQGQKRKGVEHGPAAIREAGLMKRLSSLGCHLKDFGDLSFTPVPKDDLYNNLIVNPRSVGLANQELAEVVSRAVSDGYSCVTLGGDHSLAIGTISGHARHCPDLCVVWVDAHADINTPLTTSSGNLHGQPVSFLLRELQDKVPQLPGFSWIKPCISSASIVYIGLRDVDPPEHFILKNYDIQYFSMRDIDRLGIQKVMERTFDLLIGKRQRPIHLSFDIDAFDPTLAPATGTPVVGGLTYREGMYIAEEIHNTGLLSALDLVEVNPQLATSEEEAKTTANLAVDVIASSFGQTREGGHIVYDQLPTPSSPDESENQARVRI

[6] = molecular target: T3, Proteasome subunit beta (Trypanosoma cruzi) (UniProt O96673); experiment: Trypanosoma cruzi proteasome chymotrypsin-like activity (TcProtChymo) assay.; note: in the data most compounds retested in dose-response had high values; type: functional; conditions: 9.37 µM
T3 sequence (whole entry): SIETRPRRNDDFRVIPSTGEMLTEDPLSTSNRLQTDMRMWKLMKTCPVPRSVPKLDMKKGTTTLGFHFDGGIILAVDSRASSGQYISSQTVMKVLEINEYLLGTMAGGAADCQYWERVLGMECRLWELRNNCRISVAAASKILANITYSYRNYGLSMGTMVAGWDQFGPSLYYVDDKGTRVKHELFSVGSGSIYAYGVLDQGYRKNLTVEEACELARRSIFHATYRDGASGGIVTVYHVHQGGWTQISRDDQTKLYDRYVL

Homo sapiens = organism: Homo sapiens; experiment: To identify inhibition of the IFN signalling (Jak-Stat) pathway via expression of an eGFP reporter gene under the control of an IFN-stimulated response element (ISRE) containing MxA promoter.; type: functional; conditions: 30 µM
[7] = molecular target: T4, Tyrosyl-tRNA synthetase, putative (Trypanosoma cruzi (strain CL Brener)) (UniProt Q4DSP6); experiment: Trypanosoma cruzi tyrosyl tRNA synthetase (TcYRS) _High Tyrosine SOP; type: functional; conditions: 30 µM; note: in the data most compounds retested in dose-response had high values
T4 sequence (whole entry): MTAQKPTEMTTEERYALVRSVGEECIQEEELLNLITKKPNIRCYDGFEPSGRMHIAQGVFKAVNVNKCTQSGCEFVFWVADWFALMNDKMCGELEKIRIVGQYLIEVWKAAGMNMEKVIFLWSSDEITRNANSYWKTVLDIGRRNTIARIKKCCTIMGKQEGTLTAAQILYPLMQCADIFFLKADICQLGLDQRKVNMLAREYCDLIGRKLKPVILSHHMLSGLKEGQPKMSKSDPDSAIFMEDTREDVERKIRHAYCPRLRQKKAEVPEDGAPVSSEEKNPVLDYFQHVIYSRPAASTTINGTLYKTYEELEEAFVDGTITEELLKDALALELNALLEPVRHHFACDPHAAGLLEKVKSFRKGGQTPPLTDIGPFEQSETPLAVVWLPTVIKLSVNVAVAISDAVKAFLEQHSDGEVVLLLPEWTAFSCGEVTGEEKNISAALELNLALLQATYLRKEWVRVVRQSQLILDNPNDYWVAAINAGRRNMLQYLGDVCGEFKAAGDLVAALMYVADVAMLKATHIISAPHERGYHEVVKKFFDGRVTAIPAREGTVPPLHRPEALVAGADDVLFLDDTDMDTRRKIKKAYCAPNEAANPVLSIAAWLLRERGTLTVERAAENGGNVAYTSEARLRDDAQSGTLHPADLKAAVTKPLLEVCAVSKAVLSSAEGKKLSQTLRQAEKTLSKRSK

[8] = molecular target: T4, Tyrosyl-tRNA synthetase, putative (Trypanosoma cruzi (strain CL Brener)); experiment: Trypanosoma cruzi tyrosyl tRNA synthetase (TcYRS) SOP; type: functional; conditions: 30 µM
[9] = molecular target: Chromo domain-containing protein 1 (Saccharomyces cerevisiae (strain ATCC 204508 / S288c) (Baker's yeast)) (UniProt P32657); experiment: ScCHD-1 Enzyme Inhibition Assay; type: functional; conditions: 30 µM; note: in the data most compounds retested in dose-response had high values
Chain of Chromo domain-containing protein 1 (Saccharomyces cerevisiae (strain ATCC 204508 / S288c) (Baker's yeast)) (P32657 whole entry, the tested form may be a part): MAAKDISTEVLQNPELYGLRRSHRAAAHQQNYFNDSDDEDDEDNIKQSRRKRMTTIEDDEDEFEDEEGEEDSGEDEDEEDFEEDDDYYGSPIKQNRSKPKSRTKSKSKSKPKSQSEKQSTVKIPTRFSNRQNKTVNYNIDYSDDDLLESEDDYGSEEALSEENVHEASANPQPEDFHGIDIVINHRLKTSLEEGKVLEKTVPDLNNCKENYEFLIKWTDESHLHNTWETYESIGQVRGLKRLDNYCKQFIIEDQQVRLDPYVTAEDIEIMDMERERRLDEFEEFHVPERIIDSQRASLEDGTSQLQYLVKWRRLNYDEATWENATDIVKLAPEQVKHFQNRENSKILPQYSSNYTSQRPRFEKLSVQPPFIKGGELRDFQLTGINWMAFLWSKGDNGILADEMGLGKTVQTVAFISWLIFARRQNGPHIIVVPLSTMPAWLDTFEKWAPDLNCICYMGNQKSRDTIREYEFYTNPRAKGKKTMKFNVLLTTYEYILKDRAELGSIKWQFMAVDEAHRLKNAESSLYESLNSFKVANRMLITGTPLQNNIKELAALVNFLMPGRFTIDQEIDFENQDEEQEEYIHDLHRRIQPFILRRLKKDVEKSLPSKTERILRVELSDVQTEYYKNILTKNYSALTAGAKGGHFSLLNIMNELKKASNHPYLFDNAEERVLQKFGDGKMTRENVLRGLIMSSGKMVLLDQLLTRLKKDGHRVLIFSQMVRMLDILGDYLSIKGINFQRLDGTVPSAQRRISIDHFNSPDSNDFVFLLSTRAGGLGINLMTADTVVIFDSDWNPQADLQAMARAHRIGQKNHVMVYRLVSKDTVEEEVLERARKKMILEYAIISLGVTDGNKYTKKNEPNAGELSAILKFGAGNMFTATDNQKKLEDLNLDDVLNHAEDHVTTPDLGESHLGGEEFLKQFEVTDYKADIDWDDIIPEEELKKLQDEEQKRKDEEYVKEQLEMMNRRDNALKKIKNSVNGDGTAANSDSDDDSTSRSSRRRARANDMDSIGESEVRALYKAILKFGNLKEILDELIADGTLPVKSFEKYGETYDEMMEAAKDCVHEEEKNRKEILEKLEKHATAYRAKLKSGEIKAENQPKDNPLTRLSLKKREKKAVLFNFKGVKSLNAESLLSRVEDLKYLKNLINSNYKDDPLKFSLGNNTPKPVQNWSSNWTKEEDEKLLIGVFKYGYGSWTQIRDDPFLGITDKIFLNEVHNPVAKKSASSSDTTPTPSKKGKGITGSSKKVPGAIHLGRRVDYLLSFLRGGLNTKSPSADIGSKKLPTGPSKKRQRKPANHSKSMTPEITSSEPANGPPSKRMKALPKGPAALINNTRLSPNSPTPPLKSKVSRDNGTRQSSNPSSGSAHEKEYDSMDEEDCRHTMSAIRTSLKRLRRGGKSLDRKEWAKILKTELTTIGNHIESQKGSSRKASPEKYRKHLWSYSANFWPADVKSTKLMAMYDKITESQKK

Chain of Protein translocase subunit SecA (Escherichia coli (strain K12)) (P10408 whole entry): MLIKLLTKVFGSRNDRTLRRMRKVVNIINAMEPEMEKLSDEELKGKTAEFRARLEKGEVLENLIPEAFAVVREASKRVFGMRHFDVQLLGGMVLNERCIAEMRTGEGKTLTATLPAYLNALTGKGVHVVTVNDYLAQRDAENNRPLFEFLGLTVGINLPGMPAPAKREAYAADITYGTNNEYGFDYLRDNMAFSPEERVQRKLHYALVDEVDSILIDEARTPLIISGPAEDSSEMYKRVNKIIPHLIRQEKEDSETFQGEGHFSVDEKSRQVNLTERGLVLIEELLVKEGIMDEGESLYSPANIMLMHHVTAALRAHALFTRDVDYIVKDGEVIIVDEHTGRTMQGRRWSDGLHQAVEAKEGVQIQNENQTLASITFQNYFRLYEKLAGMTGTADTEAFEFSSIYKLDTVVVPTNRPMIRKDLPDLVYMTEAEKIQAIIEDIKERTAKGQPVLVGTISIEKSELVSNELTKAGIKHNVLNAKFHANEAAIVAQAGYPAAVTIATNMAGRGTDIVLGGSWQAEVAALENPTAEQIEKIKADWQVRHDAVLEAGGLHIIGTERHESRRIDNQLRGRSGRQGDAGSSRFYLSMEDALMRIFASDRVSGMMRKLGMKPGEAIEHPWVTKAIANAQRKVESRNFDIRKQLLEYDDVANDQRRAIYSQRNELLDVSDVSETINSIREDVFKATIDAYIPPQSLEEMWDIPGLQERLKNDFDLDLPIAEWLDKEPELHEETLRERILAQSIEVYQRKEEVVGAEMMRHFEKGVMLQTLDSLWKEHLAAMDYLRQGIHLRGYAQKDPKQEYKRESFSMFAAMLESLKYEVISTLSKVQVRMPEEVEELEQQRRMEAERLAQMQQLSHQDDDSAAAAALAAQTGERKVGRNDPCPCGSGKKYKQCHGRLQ

SMILES | Percent Effect [1] | Percent Effect [2] | Percent Effect [3] | Percent Effect [4] | Percent Effect (Trypanosoma cruzi) | Percent Effect [5] | Percent Effect [6] | Percent Effect (Homo sapiens) | Percent Effect [7] | Percent Effect [8] | Percent Effect [9]
O=c1cc2c(nn1CN1CCN(c3ccccc3)CC1)CCC2 | -2.18% | 12% | -4.49% | 2.85% | 0% | -1.23% | 15% | 11.5% | 6.35% | 15.4% | -9.54%
CCCNC(=O)Nc1cccc2c1CCN(S(C)(=O)=O)C2 | -9.62% | 18.4% | -0.671% | 6.12% | 4.38% | -35.5% | 6.81% | -3.94% | 3.19% | 18.2% | -1.24%
COc1cc(CCC(=O)NCC2CCCN2C)ccc1OCC(F)(F)F (stereo not given) | -2.12% | 7.89% | -14% | 4.13% | -0.0934% | -2.88% | 11.4% | 14.2% | 5.42% | 16.1% | -7.41%
COCCN(Cc1ccc(F)cc1Cl)C(=O)c1ccncc1 | -1.67% | -1.39% | -3.11% | 0.447% | 0.486% | -1.32% | 5.09% | 0.399% | -1.05% | 0% | -1.32%
CCc1nc(C2CCCN2Cc2nccn2Cc2ccccc2)no1 (stereo not given) | -0.608% | 0% | 1.64% | 13.2% | 2.25% | 0.21% | 9.13% | 10.5% | 2.86% | 2.35% | 4.26%
COC(=O)CCN1CCCC1c1ccccc1Cl (stereo not given) | -3.1% | -2.67% | -1.16% | 1.78% | 2.04% | -1.56% | 5.41% | 1.88% | 3.83% | 6.17% | -0.731%
COCCN1CCC(CNC(=O)C2(c3cccc(C)c3)CC2)CC1 | -2.68% | 3.8% | 0.953% | 1.27% | -4.82% | 2.8% | 0.172% | 7.85% | 1.04% | 2.53% | -25%
CSCc1cccc(S(=O)(=O)NCCCN2CCOCC2)c1 | -6.05% | 5.2% | 1.35% | 8.61% | 3.64% | -6.9% | 3.33% | -22.2% | 4.3% | 11.1% | -3.9%
CN1CCCC[C@@H]2[C@H]1[C@@H](c1ccccc1)CCN2C(=O)c1ccccc1 | -2.17% | -12.2% | 2.42% | 3.03% | 4.54% | 0.696% | 15.6% | -13.3% | 7.53% | 14.3% | -12.5%
Cc1cc(CN(C)C(=O)C2CCS(=O)(=O)C2)no1 (stereo not given) | 0.281% | 18.2% | -1.29% | -9.12% | 4.21% | 2.74% | 14% | 31.4% | 5.71% | 21.2% | -8.16%
CSCC(C)(O)CNC(=O)c1cc(Br)ccc1Cl (stereo not given) | -6.56% | 2.74% | -10.3% | 29.6% | 9.01% | -4.54% | 18.1% | 10.3% | 3.23% | 17.5% | 34.8%
Cc1ccc(C2CCCCCN2Cc2cn(C)nc2C)cc1 (stereo not given) | -2.53% | 5.2% | 1.3% | 6.91% | 4.83% | 1.94% | 5.92% | -15% | 8.47% | 19.2% | -11.2%
CCn1ccnc1CN1C[C@@H](CN2CCCC2)[C@@H](CO)C1 | -6.84% | -2.7% | -3.35% | 7.12% | -4.44% | -1.91% | 8.28% | -5.58% | 1.59% | 7.32% | -1.85%
COC[C@@H]1CC[C@H]2[C@H](CCN2C(=O)c2ccncc2F)O1 | -5.45% | 2.7% | -0.0287% | 17.9% | 2.05% | 2.73% | -4.21% | -15.4% | 5.38% | 13.6% | -2.68%
Cc1nc(COCc2cnc3n2CCN(C2CCC2)C3C)cs1 (stereo not given) | -2.77% | 5.33% | -2.96% | 12.2% | 5.21% | -57.2% | 10.8% | -7.58% | 3.12% | 7.5% | -6.66%
COc1c(C(=O)NCc2cccnc2)nnn1Cc1ccc(C)cc1 | -1.69% | 1.33% | 1.61% | 3.68% | -4.13% | 1.23% | 4.25% | 5.48% | 1.06% | 2.56% | 0.167%
Cc1c(C(=O)NC(CN2CCCC2=O)c2ccccc2)cnn1C (stereo not given) | 0.252% | 10.5% | 1.96% | -5.31% | -4.7% | 6.9% | 7.69% | 19% | 3.43% | 9.76% | -6.11%
CNC(=O)c1cc2c(nc1N(C)C)CCN(S(=O)(=O)CC(C)C)CC2 | -2.25% | 5.2% | 7.84% | 6.98% | -2.27% | -5.81% | 3.83% | -12.4% | -9.52% | 1.28% | -2.31%
O=C(NCCN1CCCCC1)c1nc2ccccc2c(=O)[nH]1 | 4.74% | 9.33% | -7.18% | -5.32% | -8.05% | -13.6% | 13.7% | -0.00779% | 0% | 10.3% | -9.94%
CN(Cc1ccco1)C(=O)CN1CCCC(Cn2cncn2)C1 (stereo not given) | -2.53% | 5.26% | -6.77% | 10.4% | 3.64% | 2.16% | 15% | -16.1% | 5.42% | 11.1% | -6.09%
